Measurements as given in PubChem BioAssay AID1159580 (chemical genetic matrix, 2015).
About 2,000 (36%) of roughly 5,500 compounds were called active. Not shown: some 18% with an inconclusive outcome. No stated cut-off is given here; in the data, active means normalized growth mostly below about 0.91 (no sharp cut-off); inconclusive means no clear call, values can overlap the other calls; inactive means mostly above about 0.92. The list shows a part of the results.

Experiment: chemical genetic growth profiling, strain panel (AID 1159580);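 further: tested at 20 µM; growth read once vehicle control cultures reached saturation at 30 °C; 1 = growth at the plate median or of vehicle wells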
Conditions: growth OD

Measured: normalized growth

N#Cc1c(Cl)c(Cl)c(Cl)c(C#N)c1Cl
inactive: S. cerevisiae deletion strains, locus YJR075W, strain HOC1, stronger effect = lower value 0.999 | S. cerevisiae deletion strains, locus YKL009W, strain mrt4, stronger effect = lower value 0.976 | S. cerevisiae deletion strains, locus YKL068W, stronger effect = lower value 0.989 | S. cerevisiae deletion strains, locus YKL085W, strain MDH1 (second series), stronger effect = lower value 0.989 | S. cerevisiae deletion strains, locus YKL085W, strain MDH1, stronger effect = lower value 0.989 | S. cerevisiae deletion strains, locus YKL190W, strain CNB1, stronger effect = lower value 1.01 | S. cerevisiae deletion strains, locus YKR001C, strain vps1, stronger effect = lower value 0.983 | S. cerevisiae deletion strains, locus YLR039C, strain RIC1, stronger effect = lower value 1 | S. cerevisiae deletion strains, locus YLR058C, strain SHM2, stronger effect = lower value 0.994 | S. cerevisiae deletion strains, locus YLR102C, strain apc9, stronger effect = lower value 0.981 | S. cerevisiae deletion strains, locus YLR262C, strain YPT6, stronger effect = lower value 1.02 | S. cerevisiae deletion strains, locus YLR268W, strain sec22, stronger effect = lower value 0.998 | S. cerevisiae deletion strains, locus YLR330W, strain CHS5, stronger effect = lower value 0.996 | S. cerevisiae deletion strains, locus YLR342W, strain FKS1 (second series), stronger effect = lower value 0.993 | S. cerevisiae deletion strains, locus YLR371W, strain rom2, stronger effect = lower value 0.975 | S. cerevisiae deletion strains, locus YLR418C, strain cdc73, stronger effect = lower value 0.995 | S. cerevisiae deletion strains, locus YML016C, strain PPZ1, stronger effect = lower value 0.998 | S. cerevisiae deletion strains, locus YML032C, strain rad52, stronger effect = lower value 0.968 | S. cerevisiae deletion strains, locus YML124C, strain tub3, stronger effect = lower value 0.984 | S. cerevisiae deletion strains, locus YMR078C, strain ctf18, stronger effect = lower value 0.969 | S. cerevisiae deletion strains, locus YMR223W, strain ubp8, stronger effect = lower value 0.975 | S. cerevisiae deletion strains, locus YMR263W, strain SAP30, stronger effect = lower value 1 | S. cerevisiae deletion strains, locus YMR307W, strain GAS1, stronger effect = lower value 0.902 | S. cerevisiae deletion strains, locus YNL067W, strain RPL9B, stronger effect = lower value 1 | S. cerevisiae deletion strains, locus YNL128W, strain TEP1, stronger effect = lower value 0.997 | S. cerevisiae deletion strains, locus YNL153C, strain GIM3, stronger effect = lower value 1.01 | S. cerevisiae deletion strains, locus YNL233W, strain BNI4, stronger effect = lower value 1 | S. cerevisiae deletion strains, locus YNL250W, strain rad50, stronger effect = lower value 0.98 | S. cerevisiae deletion strains, locus YNL271C, strain bni1, stronger effect = lower value 0.974 | S. cerevisiae deletion strains, locus YNL298W, strain CLA4, stronger effect = lower value 0.971 | S. cerevisiae deletion strains, locus YNL307C, strain MCK1, stronger effect = lower value 0.981 | S. cerevisiae deletion strains, locus YNL322C, strain KRE1, stronger effect = lower value 0.997 | S. cerevisiae deletion strains, locus YNR052C, strain pop2, stronger effect = lower value 0.978 | S. cerevisiae deletion strains, locus YOL006C, strain TOP1, stronger effect = lower value 1.01 | S. cerevisiae deletion strains, locus YOL012C, strain htz1 1.56 | S. cerevisiae deletion strains, locus YOL147C, strain pex11, stronger effect = lower value 0.989 | S. cerevisiae deletion strains, locus YOR061W, strain CKA2, stronger effect = lower value 1.01 | S. cerevisiae deletion strains, locus YOR069W, strain VPS5, stronger effect = lower value 0.999 | S. cerevisiae deletion strains, locus YOR136W, strain idh2, stronger effect = lower value 0.977 | S. cerevisiae deletion strains, locus YOR144C, strain elg1, stronger effect = lower value 0.981 | S. cerevisiae deletion strains, locus YOR184W, strain ser1, stronger effect = lower value 0.965 | S. cerevisiae deletion strains, locus YOR316C, strain cot1, stronger effect = lower value 0.984 | S. cerevisiae deletion strains, locus YPL055C, strain LGE1, stronger effect = lower value 1.01 | S. cerevisiae deletion strains, locus YPL241C, strain CIN2, stronger effect = lower value 1 | S. cerevisiae deletion strains, locus YPR119W, strain clb2, stronger effect = lower value 0.985 | S. cerevisiae deletion strains, locus YPR141C, strain kar3, stronger effect = lower value 0.978 | S. cerevisiae deletion strains, locus YPR163C, strain tif3, stronger effect = lower value 0.98 | S. cerevisiae deletion strains, locus YPR167C, strain met16, stronger effect = lower value 0.989 | S. cerevisiae deletion strains, strain wtn01, stronger effect = lower value 0.99 | S. cerevisiae strains, strain wild type, stronger effect = lower value 0.997
active: S. cerevisiae deletion strains, locus YKL160W, strain elf1, stronger effect = lower value 0.0734 | S. cerevisiae deletion strains, locus YKR026C, strain gcn3, stronger effect = lower value 0.0728 | S. cerevisiae deletion strains, locus YKR091W, strain srl3, stronger effect = lower value 0.0738 | S. cerevisiae deletion strains, locus YLL001W, strain dnm1, stronger effect = lower value 0.0739 | S. cerevisiae deletion strains, locus YLL026W, stronger effect = lower value 0.068 | S. cerevisiae deletion strains, locus YLL041C, strain sdh2, stronger effect = lower value 0.0683 | S. cerevisiae deletion strains, locus YLR027C, strain aat2, stronger effect = lower value 0.072 | S. cerevisiae deletion strains, locus YLR113W, strain HOG1, stronger effect = lower value 0.153 | S. cerevisiae deletion strains, locus YLR221C, strain rsa3, stronger effect = lower value 0.0754 | S. cerevisiae deletion strains, locus YLR258W, strain gsy2, stronger effect = lower value 0.0732 | S. cerevisiae deletion strains, locus YLR262C, strain YPT6 (second series), stronger effect = lower value 0.0948 | S. cerevisiae deletion strains, locus YLR320W, strain mms22, stronger effect = lower value 0.0991 | S. cerevisiae deletion strains, locus YLR342W, strain FKS1, stronger effect = lower value 0.0799 | S. cerevisiae deletion strains, locus YLR357W, strain rsc2, stronger effect = lower value 0.146 | S. cerevisiae deletion strains, locus YLR370C, strain arc18, stronger effect = lower value 0.0758 | S. cerevisiae deletion strains, locus YLR384C, strain iki3, stronger effect = lower value 0.0759 | S. cerevisiae deletion strains, locus YML120C, strain ndi1, stronger effect = lower value 0.0696 | S. cerevisiae deletion strains, locus YMR058W, strain fet3, stronger effect = lower value 0.074 | S. cerevisiae deletion strains, locus YMR125W, strain sto1, stronger effect = lower value 0.0959 | S. cerevisiae deletion strains, locus YMR129W, stronger effect = lower value 0.0707 | S. cerevisiae deletion strains, locus YMR205C, strain PFK2, stronger effect = lower value 0.111 | S. cerevisiae deletion strains, locus YMR231W, strain pep5, stronger effect = lower value 0.0788 | S. cerevisiae deletion strains, locus YNL071W, strain lat1, stronger effect = lower value 0.0711 | S. cerevisiae deletion strains, locus YNL183C, strain NPR1, stronger effect = lower value -0.00756 | S. cerevisiae deletion strains, locus YNL209W, strain ssb2, stronger effect = lower value 0.0719 | S. cerevisiae deletion strains, locus YNL248C, strain rpa49, stronger effect = lower value 0.0922 | S. cerevisiae deletion strains, locus YNL322C, strain KRE1 (second series), stronger effect = lower value 0.0768 | S. cerevisiae deletion strains, locus YNR049C, strain mso1, stronger effect = lower value 0.0681 | S. cerevisiae deletion strains, locus YOR001W, strain rrp6, stronger effect = lower value 0.0917 | S. cerevisiae deletion strains, locus YOR070C, strain gyp1, stronger effect = lower value 0.0717 | S. cerevisiae deletion strains, locus YOR080W, strain dia2, stronger effect = lower value 0.0799 | S. cerevisiae deletion strains, locus YOR083W, strain WHI5, stronger effect = lower value 0.0798 | S. cerevisiae deletion strains, locus YOR106W, strain vam3, stronger effect = lower value 0.0853 | S. cerevisiae deletion strains, locus YOR231W, strain MKK1, stronger effect = lower value 0.13 | S. cerevisiae deletion strains, locus YOR265W, strain rbl2, stronger effect = lower value 0.0688 | S. cerevisiae deletion strains, locus YOR270C, strain vph1, stronger effect = lower value 0.122 | S. cerevisiae deletion strains, locus YOR290C, strain snf2, stronger effect = lower value 0.0764 | S. cerevisiae deletion strains, locus YPL051W, strain arl3, stronger effect = lower value 0.0808 | S. cerevisiae deletion strains, locus YPL078C, strain atp4, stronger effect = lower value 0.081 | S. cerevisiae deletion strains, locus YPL106C, strain sse1, stronger effect = lower value 0.126 | S. cerevisiae deletion strains, locus YPL240C, strain hsp82, stronger effect = lower value 0.0722 | S. cerevisiae deletion strains, locus YPL256C, strain CLN2, stronger effect = lower value 0.186
